Results: PubChem BioAssay (NCATS)
“And” between values parts separate entries of the source, which are not always exact repeats. Identical values can stand only once. Results filed as inconclusive are left out. The source made the active and inactive calls. Unless noted, calls come from the whole dose curve; as a rule, active = well fitted curve in the direction sought with a large enough effect; inconclusive = small, poorly fitted or top-dose-only effect, or another doubt; inactive = no such curve, though single readings can be large; an effect the other way counts as inactive or inconclusive.

Key:
[1] = tested on: Zika virus NS2B-NS3 protease; assay: Primary screen GU AMC qHTS for Zika virus inhibitors (AID 1347154);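 note: 0% = no-inhibitor control and -100% = no-enzyme control; nearly all actives have a fitted effect of over 70% in size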
Method in brief: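 Fluorogenic AMC-substrate cleavage by noncovalent NS2B-NS3 protease complex (25 nM, pH 8.0 Tris buffer with Tween 20) followed for 15 minutes at room temperature (~20% conversion). Percent inhibition from ex340/em450 signal change, fitted by 4-parameter Hill equation.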

[2] = target: Glucocorticoid receptor (Homo sapiens) (UniProt P04150); assay: GR-GFP Redistribution (AID 450;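 active = compounds whose dose series gives a full or clear partial fitted curve of increased nuclear translocation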; note: potency is the fitted concentration of half-maximal effect); conditions: U2OS GR-GFP nuclear translocation, laser cytometry, 2 h
Glucocorticoid receptor (Homo sapiens), sequence (P04150 whole entry, looked up, the tested form may be a part): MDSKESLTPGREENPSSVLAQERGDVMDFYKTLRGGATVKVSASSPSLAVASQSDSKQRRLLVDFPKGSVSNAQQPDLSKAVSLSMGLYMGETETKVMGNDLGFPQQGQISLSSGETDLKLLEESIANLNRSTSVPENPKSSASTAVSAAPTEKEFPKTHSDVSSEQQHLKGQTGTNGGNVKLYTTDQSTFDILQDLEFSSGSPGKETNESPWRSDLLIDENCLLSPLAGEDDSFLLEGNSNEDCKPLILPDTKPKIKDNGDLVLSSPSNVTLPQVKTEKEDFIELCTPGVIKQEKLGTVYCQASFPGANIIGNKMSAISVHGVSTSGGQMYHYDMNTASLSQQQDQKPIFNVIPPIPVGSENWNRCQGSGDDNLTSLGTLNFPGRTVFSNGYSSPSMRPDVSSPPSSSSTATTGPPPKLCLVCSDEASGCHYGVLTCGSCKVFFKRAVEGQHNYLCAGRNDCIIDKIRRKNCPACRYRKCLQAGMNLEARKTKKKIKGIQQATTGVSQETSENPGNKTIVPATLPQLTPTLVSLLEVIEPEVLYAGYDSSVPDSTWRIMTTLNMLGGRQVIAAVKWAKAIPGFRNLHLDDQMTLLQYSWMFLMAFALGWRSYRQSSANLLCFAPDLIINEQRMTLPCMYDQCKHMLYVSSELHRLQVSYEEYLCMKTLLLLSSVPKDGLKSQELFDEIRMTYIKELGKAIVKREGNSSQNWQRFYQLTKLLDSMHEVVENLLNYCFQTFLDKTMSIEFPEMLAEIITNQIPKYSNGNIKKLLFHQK

[3] = target: Glucocorticoid receptor (Homo sapiens) (UniProt P04150); assay: GR-EFC Redistribution (AID 451; calls by dose curve; note: potency is the fitted concentration of half-maximal effect); conditions: CHO-K1 GR-EFC translocation, beta-gal luminescence, 2 h
Method in brief: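 Translocation of GR-ED fusion to nuclear EA restores b-gal, read by luminescence after 1 h room-temperature detection. Engineered CHO-K1 biosensor cells, 1,000/well, exposed 2 h at 37 C to titrations up to 46 uM final.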

[4] = target: Guanine nucleotide-binding protein G(i) subunit alpha-1 (Homo sapiens) (UniProt P63096); assay: qHTS Assay for Inhibitors of RGS12 GoLoco Motif Activity (Green Fluorophore) (AID 879);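 note: 0% = labeled peptide with Gαi1 and full inhibition = labeled peptide alone without protein; negative values mean loss of peptide binding seen as reduced polarization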
Guanine nucleotide-binding protein G(i) subunit alpha-1 (Homo sapiens), sequence (P63096 whole entry, looked up): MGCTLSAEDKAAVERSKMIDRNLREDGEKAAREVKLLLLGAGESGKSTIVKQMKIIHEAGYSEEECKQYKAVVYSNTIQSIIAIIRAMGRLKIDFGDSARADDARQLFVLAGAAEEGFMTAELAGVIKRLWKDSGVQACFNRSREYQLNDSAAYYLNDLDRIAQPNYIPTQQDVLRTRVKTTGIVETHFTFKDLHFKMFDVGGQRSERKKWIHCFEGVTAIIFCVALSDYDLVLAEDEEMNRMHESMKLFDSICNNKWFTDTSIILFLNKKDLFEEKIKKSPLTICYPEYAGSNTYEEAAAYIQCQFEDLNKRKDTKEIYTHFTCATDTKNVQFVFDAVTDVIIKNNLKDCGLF
Method in brief: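 A drop in FITC polarization marked displacement of the FITC-tagged RGS12 GoLoco peptide (10 nM) from Gαi1 (50 nM). Compounds were incubated 10 min at room temperature in Tris pH 7.5 buffer containing 150 mM NaCl, 0.1 mM GDP and 0.05% NP40; unlabeled peptide titration served as control.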

[5] = target: Muscarinic acetylcholine receptor M1 (Rattus norvegicus) (UniProt P08482); assay: qHTS Assay for Antagonists of Acetylcholine Muscarinic M1 Receptor: Kinetic Measurement of Intracellular Calcium Response (AID 943);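 note: Fluo-4 calcium signal as peak divided by basal fluorescence over 4 min; nearly all actives have a fitted effect of over 75% in size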
Muscarinic acetylcholine receptor M1 (Rattus norvegicus), sequence (P08482 whole entry, looked up): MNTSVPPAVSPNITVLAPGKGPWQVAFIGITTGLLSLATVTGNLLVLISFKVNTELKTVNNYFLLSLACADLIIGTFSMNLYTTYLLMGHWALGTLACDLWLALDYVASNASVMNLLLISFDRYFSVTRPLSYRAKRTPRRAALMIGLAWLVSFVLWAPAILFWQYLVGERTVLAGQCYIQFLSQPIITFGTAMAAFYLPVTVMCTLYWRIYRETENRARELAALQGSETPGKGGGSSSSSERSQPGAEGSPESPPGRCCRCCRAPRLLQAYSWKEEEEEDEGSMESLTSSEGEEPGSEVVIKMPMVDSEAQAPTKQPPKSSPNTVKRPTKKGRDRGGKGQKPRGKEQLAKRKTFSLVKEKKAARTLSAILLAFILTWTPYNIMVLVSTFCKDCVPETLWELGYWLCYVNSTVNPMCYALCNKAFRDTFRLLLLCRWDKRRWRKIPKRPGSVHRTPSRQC
Method in brief: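 Read-out: peak over basal Fluo-4 fluorescence, kinetic at 1 Hz for 4 min after EC80 carbachol (100 nM final). Rat M1-CHO cells, dye loaded 1 h at 37C, compound added 10 min before agonist.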

[6] = target: Muscarinic acetylcholine receptor M1 (Rattus norvegicus) (UniProt P08482); assay: qHTS Assay for Antagonists of Acetylcholine Muscarinic M1 Receptor: Measurement of IP-One Response (AID 944); note: nearly all actives have a fitted effect of over 75% in size
Method in brief: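 Read-out: HTRF competition between d2-IP1 and Eu-cryptate anti-IP1 antibody, emission 620 and 665 nm. Stimulus was carbachol, EC80 (200 nM), for 30 min in M1-CHO cells (rat receptor), after 10 min compound pre-treatment.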

[7] = target: Pyruvate kinase (Leishmania mexicana) (UniProt Q27686); assay: qHTS Validation Assay for Inhibitors of Leishmania Mexicana Pyruvate Kinase (AID 945);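 note: 0% = DMSO only neutral control wells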
Pyruvate kinase (Leishmania mexicana), sequence (Q27686 2-499 E452W): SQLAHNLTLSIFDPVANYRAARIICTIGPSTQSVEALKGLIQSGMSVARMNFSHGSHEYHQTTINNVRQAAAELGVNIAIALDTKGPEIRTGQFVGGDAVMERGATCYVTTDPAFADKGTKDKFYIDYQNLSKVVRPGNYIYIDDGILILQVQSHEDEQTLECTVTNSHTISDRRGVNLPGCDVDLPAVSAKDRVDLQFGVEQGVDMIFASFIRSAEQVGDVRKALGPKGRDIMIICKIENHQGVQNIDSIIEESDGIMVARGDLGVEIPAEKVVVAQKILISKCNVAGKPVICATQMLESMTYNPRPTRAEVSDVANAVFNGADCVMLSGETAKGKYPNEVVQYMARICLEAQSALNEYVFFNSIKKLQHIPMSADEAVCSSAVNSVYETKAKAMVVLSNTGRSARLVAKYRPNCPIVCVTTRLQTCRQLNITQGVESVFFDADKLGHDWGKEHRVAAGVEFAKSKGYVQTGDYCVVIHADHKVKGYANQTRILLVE
Method in brief: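 Eight-point qHTS titrations; enzyme 0.2 nM LmPYK (E451W mutant); substrates 0.5 mM PEP, 0.1 mM ADP; 7 mM MgCl2; 1 h room temperature; PKLight luminescence normalized to neutral control.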

[8] = target: Pyruvate kinase PKM (Homo sapiens) (UniProt P14618); assay: qHTS Assay for Activators of Human Muscle Pyruvate Kinase (AID 954; active = well fitted curve in the direction sought with a large enough effect, not every such curve was filed as active;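 note: 0% = uninhibited enzyme and -100% = no enzyme or full thiadiazolimine inhibition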)
Pyruvate kinase PKM (Homo sapiens), sequence (P14618 whole entry, looked up): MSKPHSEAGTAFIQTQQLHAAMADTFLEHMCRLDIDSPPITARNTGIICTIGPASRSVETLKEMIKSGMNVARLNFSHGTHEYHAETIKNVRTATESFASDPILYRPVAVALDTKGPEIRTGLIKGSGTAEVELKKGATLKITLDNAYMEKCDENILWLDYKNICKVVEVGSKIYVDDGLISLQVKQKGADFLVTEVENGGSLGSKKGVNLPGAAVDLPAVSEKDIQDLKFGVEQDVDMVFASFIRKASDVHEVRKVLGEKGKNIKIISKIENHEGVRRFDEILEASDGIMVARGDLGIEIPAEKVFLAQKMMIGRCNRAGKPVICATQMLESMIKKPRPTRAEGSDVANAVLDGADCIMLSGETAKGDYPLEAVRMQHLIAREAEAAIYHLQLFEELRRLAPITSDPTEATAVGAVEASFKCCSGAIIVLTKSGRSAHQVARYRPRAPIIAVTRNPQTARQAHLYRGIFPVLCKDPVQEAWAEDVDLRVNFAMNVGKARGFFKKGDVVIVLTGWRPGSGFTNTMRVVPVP
Method in brief: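 Compound pinned into substrate mix (0.5 mM PEP, 0.1 mM ADP), then 0.1 nM PKM2 added; 1 h, RT. Stop/detection luciferase reagent added, luminescence read. Normalized to no-inhibition and no-enzyme or reference-inhibitor controls.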

[9] = target: Alpha-galactosidase (Coffea arabica) (UniProt Q42656); assay: Counterscreen for Glucocerebrosidase Inhibitors: qHTS Assay for Coffee Bean alpha-Galactosidase at pH 4.5 (AID 957);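 note: plate controls were enzyme alone for no effect and no enzyme for full effect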
Alpha-galactosidase (Coffea arabica), sequence (Q42656 whole entry, looked up): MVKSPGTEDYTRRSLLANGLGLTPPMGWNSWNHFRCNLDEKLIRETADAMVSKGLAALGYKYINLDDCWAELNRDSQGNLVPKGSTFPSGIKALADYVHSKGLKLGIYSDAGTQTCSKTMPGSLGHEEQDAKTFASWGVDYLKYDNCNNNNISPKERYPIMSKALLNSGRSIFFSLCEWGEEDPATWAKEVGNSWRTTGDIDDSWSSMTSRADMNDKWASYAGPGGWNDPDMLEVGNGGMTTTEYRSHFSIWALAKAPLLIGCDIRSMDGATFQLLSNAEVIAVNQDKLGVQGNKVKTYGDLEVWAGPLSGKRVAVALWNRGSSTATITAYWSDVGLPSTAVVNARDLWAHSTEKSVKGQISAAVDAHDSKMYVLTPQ
Method in brief: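 Fluorogenic read-out: 4-methylumbelliferone at Ex 365/Em 440 nm after NaOH/glycine stop (pH 10). Enzyme 2 nM, 4-MU-alpha-galactoside 80 uM, citrate buffer pH 4.5, 20 min RT; normalized to no-enzyme and enzyme controls.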

[10] = target: Alpha-galactosidase A (Homo sapiens) (UniProt P06280); assay: Counterscreen for Glucocerebrosidase Inhibitors: qHTS Assay for Human alpha-Galactosidase at pH 4.5 (AID 992); note: 0% is about no effect
Alpha-galactosidase A (Homo sapiens), sequence (P06280 whole entry, looked up): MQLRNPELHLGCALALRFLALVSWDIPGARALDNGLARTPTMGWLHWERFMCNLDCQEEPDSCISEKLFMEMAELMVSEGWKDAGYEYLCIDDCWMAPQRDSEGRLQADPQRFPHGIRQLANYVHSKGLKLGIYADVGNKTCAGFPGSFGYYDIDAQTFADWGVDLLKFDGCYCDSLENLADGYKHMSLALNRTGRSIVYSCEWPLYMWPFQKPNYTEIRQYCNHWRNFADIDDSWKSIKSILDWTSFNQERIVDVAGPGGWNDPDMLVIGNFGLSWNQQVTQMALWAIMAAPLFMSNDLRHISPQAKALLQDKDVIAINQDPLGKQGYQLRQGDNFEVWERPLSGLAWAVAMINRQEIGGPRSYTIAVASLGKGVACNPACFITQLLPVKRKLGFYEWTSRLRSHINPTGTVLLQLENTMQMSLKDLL
Method in brief: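 Steps: enzyme (2 nM final), then compound across 0.7 nM to 77 uM, then 80 uM fluorogenic galactopyranoside substrate; incubate 20 min at room temperature; quench at pH 10; measure fluorescence at 365/440 nm.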

[11] = target: alpha-glucosidase (Oryza sativa, rice) (UniProt Q653V4); assay: Counterscreen for Glucocerebrosidase Inhibitors: qHTS Assay for Rice alpha-Glucosidase at pH 5.0 (AID 997);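 note: 0% = full activity with enzyme and -100% = basal without enzyme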
Method in brief: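 Endpoint fluorogenic assay at pH 5.0: compounds (0.7 nM to 77 uM) titrated against 4 nM rice enzyme and 400 uM 4-MU-alpha-glucoside for 20 min at room temperature; NaOH/glycine stop, read ex 365/em 440 nm, Hill-fitted AC50.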

[12] = target: Alpha-galactosidase (Coffea arabica) (UniProt Q42656); assay: Counterscreen for Glucocerebrosidase Inhibitors: qHTS Assay for Coffee Bean alpha-Galactosidase at pH 5.9 (AID 998);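 note: plate controls were uninhibited enzyme for no effect and no-enzyme basal signal for full effect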
Method in brief: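 Fluorogenic 4-MU substrate hydrolysis, 80 uM substrate and 2 nM coffee bean alpha-galactosidase, pH 5.9 citrate buffer, 20 min at room temperature, then NaOH/glycine stop. Titration 0.7 nM–77 uM, normalized to no-enzyme and enzyme controls, AC50 via Hill equation.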

[13] = Validation of Assay for Modulators of Lamin A Splicing (AID 1459; active = well fitted curve in the direction sought with a large enough effect in the signal ratio; the % refers to the signal ratio;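 note: cells exposed to compound for two days before reading; 0% is about no effect; ratio rise marks activators and ratio drop marks inhibitors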)
Method in brief: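 Dual-reporter HeLa S3 line (lamin A-EGFP minigene, DsRed2) treated with compounds 48 hrs, 0.5% DMSO final. Endpoint: EGFP/DsRed2 total intensity ratio from laser-scanning microplate cytometry.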

[14] = qHTS Assay for Lipid Storage Modulators (AID 1519; calls by dose curve); conditions: Drosophila S3 cells, BODIPY lipid droplet/cell ratio, laser cytometry, cells loaded with oleic acid
Method in brief: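 Cells seeded at 5,000 per well were treated with compounds over a concentration series and loaded with oleic acid (400 uM, as added). Lipid droplet fluorescence (488 nm excitation, 500-530 nm channel) was read by laser-scanning cytometry and normalized to 20 uM Triacsin C.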

[15] = target: DNA repair nuclease/redox regulator APEX1 (Homo sapiens) (UniProt P27695); assay: qHTS Validation Assay for Inhibitors of the Human Apurinic/apyrimidinic Endonuclease 1 (APE1) (AID 1705;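 note: TAMRA fluorescence gain over two minutes as APE1 cuts a quenched THF abasic duplex; % is set by controls: 0 for no effect and ±100 for the full control effect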)
DNA repair nuclease/redox regulator APEX1 (Homo sapiens), sequence (P27695 whole entry, looked up): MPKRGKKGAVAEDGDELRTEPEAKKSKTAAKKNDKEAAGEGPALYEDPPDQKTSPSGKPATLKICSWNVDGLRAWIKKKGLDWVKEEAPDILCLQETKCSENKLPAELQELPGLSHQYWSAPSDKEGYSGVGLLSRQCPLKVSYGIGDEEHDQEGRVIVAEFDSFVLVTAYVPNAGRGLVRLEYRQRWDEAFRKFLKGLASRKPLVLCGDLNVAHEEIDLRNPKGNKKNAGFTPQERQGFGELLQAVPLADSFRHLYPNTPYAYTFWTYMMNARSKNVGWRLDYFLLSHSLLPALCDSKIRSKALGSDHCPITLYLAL
Method in brief: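 Substrate: 50 nM final fluorophore/quencher THF-abasic duplex. Enzyme preincubated with compounds 15 min, RT. Progress derived from fluorescence difference, third minus first kinetic read.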

[16] = Counterscreen for APE1 Inhibitors: Fluorescent Dye Displacement Validation Assay (AID 1707);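 note: plate controls were ThO with dsDNA and no compound for no effect and ThO without dsDNA for full effect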
Method in brief: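 Reaction mixture of 250 nM Thiazole Orange and 50 nM double-stranded abasic-site DNA was dispensed, compounds were pin-transferred, and fluorescence was read at endpoint (480 nm ex, 540 nm em). Reduced fluorescence indicated dye displacement by DNA binding.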

[17] = qHTS for differential inhibitors of proliferation of Plasmodium falciparum line 7G8 (AID 1815);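 note: parasite growth measured after three days of incubation; plate controls were vehicle wells for no effect and reference inhibitor wells for full effect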
[18] = qHTS for differential inhibitors of proliferation of Plasmodium falciparum line GB4 (AID 1816); conditions: Potency: Plasmodium falciparum GB4 proliferation inhibition;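 note: parasite growth measured after 72 h incubation; 0% = vehicle DMSO and -100% = reference inhibitor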
[19] = qHTS for differential inhibitors of proliferation of Plasmodium falciparum line 3D7 (AID 1876);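 note: parasite growth measured after three days of culture; 0% = vehicle wells and -100% = reference inhibitor wells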
[20] = qHTS for differential inhibitors of proliferation of Plasmodium falciparum line D10 (AID 1877);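 note: parasites grown with compound for 72 h before DNA staining; plate controls were vehicle wells for no effect and reference inhibitor wells for full effect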
[21] = qHTS for differential inhibitors of proliferation of Plasmodium falciparum line Dd2 (AID 1882); conditions: Potency: Plasmodium falciparum Dd2 proliferation inhibition;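 note: compound exposure of 72 h on infected erythrocytes; plate controls were DMSO vehicle for no effect and 0.29 µM artemisinin for full effect; nearly all actives have a fitted effect of over 65% in size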
Method in brief: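 RBC culture, 0.3% parasitemia / 2.5% Hct final; cpd added by pin tool in DMSO; 72 h, 37 C, 5% CO2; lysis buffer + SYBR Green I, o/n RT dark; FI 485/535; norm. to artemisinin 0.29 uM and DMSO.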

[22] = qHTS for differential inhibitors of proliferation of Plasmodium falciparum line W2 (AID 1883); conditions: Potency: Plasmodium falciparum W2 proliferation inhibition;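 note: parasites grown with compound for 72 h before lysis and staining; 0% = vehicle wells and -100% = control inhibitor wells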
[23] = qHTS for differential inhibitors of proliferation of Plasmodium falciparum line HB3 (AID 1886); conditions: Potency: Plasmodium falciparum HB3 proliferation inhibition;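 note: parasites grown with compound for 72 h before SYBR Green readout; plate controls were vehicle for no effect and reference inhibitor for full effect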
[24] = qHTS Assay for Modulators of Human Peripheral Myelin Protein 22 (PMP22) Expression/Activity (AID 1967; active = well fitted curve in the direction sought with a large enough effect in the signal ratio; the % refers to the signal ratio;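 note: 0% = untreated cells and 100% end not stated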)
Method in brief: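 Engineered MSC80 cells, Pmp22-promoter green and EF-alpha red luciferase reporters; 24h compound treatment at 37 °C. Concentration-response fits on green, red and ratio signals, each overlap-corrected, with %Activity normalized to untreated wells.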

[25] = target: Ferritin light chain (Equus caballus) (UniProt P02791); assay: qHTS Validation Assay for Identification of Novel General Anesthetics (AID 2323); note: % is set by controls: 0 for no effect and ±100 for the full control effect
Ferritin light chain (Equus caballus), sequence (P02791 2-175 limits assumed): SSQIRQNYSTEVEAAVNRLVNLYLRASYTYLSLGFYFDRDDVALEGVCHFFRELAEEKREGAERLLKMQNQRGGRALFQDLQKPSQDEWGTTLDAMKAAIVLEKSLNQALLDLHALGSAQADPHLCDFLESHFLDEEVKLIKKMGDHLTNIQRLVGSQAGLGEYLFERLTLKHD
Method in brief: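 Normalized fluorescence response, scaled between free 1-AMA and 1-AMA/apoferritin complex, fitted to a four-parameter Hill equation for concentration-effect values. Binding mix: 10 uM horse-spleen apoferritin, 50% saturated 1-AMA in PBS; read 380/535 nm after 10 min.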

[26] = target: ATP-dependent DNA helicase Q1 (Homo sapiens) (UniProt P46063); assay: qHTS Validation Assay for Inhibitors of RecQ-Like Dna Helicase 1 (RECQ1) (AID 2353);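 note: plate controls were DMSO vehicle for no effect and enzyme-free control for full effect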
Method in brief: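 RECQ1T1 50 nM; forked duplex (20 bp + 30-nt ss tails) 200 nM, ATP 2 mM final; pH 8.0, 2 mM MgCl2, 2.5 ug/ml poly(dI-dC); 15 min compound preincubation; discontinuous kinetic read over 2 h at RT.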

[27] = Validation screen for inhibitors of Lassa infection (AID 463096; calls by dose curve; note: % is set by controls: 0 for no effect and ±100 for the full control effect)
[28] = Validation screen for small molecules that induce DNA re-replication in MCF 10A normal breast cells (AID 463097); note: 0% is about no effect; nearly all actives have a fitted effect of over 60% in size
Method in brief: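 Following 48 hr compound incubation (37 C, 5% CO2), MCF 10A cells receive Hoechst for 40 min at 37 C. Nuclei are then scanned (excitation 405 nm, emission 500-530 nm) for total fluorescence intensity.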

[29] = Quantitative high throughput screen for delayed death inhibitors of the malarial parasite plastid, 48 hour incubation (AID 488752); note: % is set by controls: 0 for no effect and ±100 for the full control effect; nearly all actives have a fitted effect of over 65% in size
Method in brief: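 Luciferase-expressing P. falciparum in RBCs, 2% Hct, 0.1% parasitemia final; RPMI 1640 + 0.5% Albumax; 48 h, 37 C, 5% CO2; luminescence readout, signal drop = growth inhibition.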

[30] = target: M-phase phosphoprotein 8 (Homo sapiens) (UniProt Q99549); assay: qHTS Validation Assay for Inhibitors for MPP8 Chromodomain Interactions with Methylated Histone Tails (AID 488949);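 note: 50 nM MPP8 with 50 nM peptide preformed then compounds added for 30 min; AlphaScreen signal from MPP8 chromodomain bound to biotinylated H3K9me3 peptide; top concentration of the series differs between compounds; % is set by controls: 0 for no effect and ±100 for the full control effect; nearly all actives have a fitted effect of over 55% in size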
M-phase phosphoprotein 8 (Homo sapiens), sequence (Q99549 whole entry, looked up): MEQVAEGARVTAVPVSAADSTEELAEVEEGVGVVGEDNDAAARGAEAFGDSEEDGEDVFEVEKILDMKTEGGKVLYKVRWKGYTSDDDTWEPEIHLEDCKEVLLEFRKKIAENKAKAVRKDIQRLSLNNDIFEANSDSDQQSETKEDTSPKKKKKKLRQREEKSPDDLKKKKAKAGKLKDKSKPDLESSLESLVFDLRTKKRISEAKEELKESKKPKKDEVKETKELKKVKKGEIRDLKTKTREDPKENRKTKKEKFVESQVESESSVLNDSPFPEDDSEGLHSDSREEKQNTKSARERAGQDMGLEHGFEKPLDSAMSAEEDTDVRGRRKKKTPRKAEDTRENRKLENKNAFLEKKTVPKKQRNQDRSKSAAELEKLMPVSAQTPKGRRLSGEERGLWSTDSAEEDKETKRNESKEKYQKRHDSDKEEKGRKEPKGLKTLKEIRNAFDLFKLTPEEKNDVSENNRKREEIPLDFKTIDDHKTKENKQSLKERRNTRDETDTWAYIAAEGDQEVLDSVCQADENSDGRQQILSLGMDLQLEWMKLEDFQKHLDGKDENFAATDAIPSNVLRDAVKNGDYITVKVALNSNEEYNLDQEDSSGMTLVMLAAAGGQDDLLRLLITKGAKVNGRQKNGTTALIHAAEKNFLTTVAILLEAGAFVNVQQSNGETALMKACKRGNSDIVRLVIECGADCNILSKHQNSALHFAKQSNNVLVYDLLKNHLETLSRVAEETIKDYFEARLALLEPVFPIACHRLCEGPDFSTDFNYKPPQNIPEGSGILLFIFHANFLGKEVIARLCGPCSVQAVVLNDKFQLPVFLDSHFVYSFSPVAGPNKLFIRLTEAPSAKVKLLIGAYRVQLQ
Method in brief: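 Chemiluminescent proximity assay: histidine-tag capture via nickel acceptor beads, biotin peptide via streptavidin donor beads. Protein and peptide each at 50 nM, pH 7.4, with 30 min incubations at room temperature for complex formation, compound exposure and bead binding.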

[31] = target: Transient receptor potential cation channel subfamily V member 1 (Homo sapiens) (UniProt Q8NER1); assay: HTS Assay for Compounds that Act as Enhancers of the Vanilloid Receptor 1 (AID 488979); note: 0% is about no effect
Method in brief: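 Calcium influx kinetics via Fluo-8 (480/520 nm) in TRPV1-expressing cells, 2000/well cultured overnight at 35.5C. Compound-alone read 3 min (agonist phase), followed by EC20 capsaicin challenge for 2 min (enhancer phase).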

[32] = target: Thyrotropin receptor (Homo sapiens) (UniProt P16473); assay: qHTS Assay for Antagonists of the Thyroid Stimulating Hormone Receptor (AID 488980); note: 0% is about no effect
Method in brief: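 Inhibition of TSH-stimulated cAMP accumulation was quantified by homogeneous time-resolved FRET in TSHR-transfected HEK293 cells. Agonist: TSH, 4 nM final (EC80).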

[33] = target: Thyrotropin-releasing hormone receptor (Homo sapiens) (UniProt P34981); assay: qHTS for Small Molecule Agonists and Allosteric Enhancers of Human TRH Receptor: Validation Screen for Agonists (AID 493127;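 active = calcium activation more than 3 SD above the typical response in the agonist read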;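 note: intracellular calcium rise by fluo-8 fluorescence before TRH EC20 addition; 0% is about no effect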); conditions: TRH receptor agonist cell assay; at 2 µM; stronger effect = higher value
Method in brief: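 Read-out: intracellular calcium release measured kinetically by FDSS (fluo-8, ex 480/em 530 nm), 1 reading/s after a 10-cycle baseline. TRHR cells, 2000/well, cultured 18 h at 33.5C, dye-loaded at room temp. Compound-evoked positive calcium signal flags agonists.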

[34] = target: Galactokinase (Homo sapiens) (UniProt P51570); assay: qHTS Validation Assay for Inhibitors of Human Galactokinase (GALK) (AID 493189); note: 0% is about no effect
Method in brief: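 Enzyme activity is inferred from ATP consumption: human GALK phosphorylates galactose (100 uM) using 35 uM ATP for 1 h at room temperature, and luciferase-based Kinase-Glo Plus reports unconsumed ATP.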

[35] = target: Ubiquitin carboxyl-terminal hydrolase 1 (Homo sapiens) (UniProt O94782); assay: Inhibitors of USP1/UAF1: Pilot qHTS (AID 504865);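 note: rhodamine fluorescence freed from ubiquitin-rhodamine substrate followed over time; top concentration of the series differs between compounds; % is set by controls: 0 for no effect and ±100 for the full control effect; nearly all actives have a fitted effect of over 35% in size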
Method in brief: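 Enzyme-free wells gave the negative control, while test wells held 1nM USP1/UAF1 preincubated with compound for 15 min at room temperature. Ub-Rho at 150nM final started the reaction, and fluorescence at 480/540 nm was recorded kinetically.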

[36] = target: DNA dC->dU-editing enzyme APOBEC-3G (Homo sapiens) (UniProt Q9HC16); assay: qHTS for inhibitors of Vif-A3G interactions: Validation (AID 588379); note: 0% is about no effect
Method in brief: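 Yellow fluorescence (Ex 488, Em 500-530) of Vif-coexpressing HeLa A3G-eYFP cells, scanned by Acumen cytometer, reports blocked A3G degradation. Cells plated at 700/well overnight at 37 deg C before compound addition, then a further overnight compound incubation at 37 deg C.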

[37] = target: Voltage-gated inwardly rectifying potassium channel KCNH2 (Homo sapiens) (UniProt Q12809); assay: qHTS Assay for Small Molecule Inhibitors of the Human hERG Channel Activity (AID 588834);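 note: top concentration of the series differs between compounds; % is set by controls: 0 for no effect and ±100 for the full control effect; lower thallium flux fluorescence means stronger hERG block; nearly all actives have a fitted effect of over 50% in size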
Method in brief: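 Homogeneous FluxOR thallium flux assay using hERG-expressing U2OS cells (BacMam). Compound treatment about 10 minutes preceded stimulation; reduced fluorescence taken as channel block.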

[38] = Primary qHTS for small molecule stabilizers of the endoplasmic reticulum resident proteome: Secreted ER Calcium Modulated Protein (SERCaMP) assay (AID 1508630)
Method in brief: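 The SH-SY5Y reporter protocol was run at 3 concentrations up to 38.3 uM (primary) or 11 concentrations (follow-up): 16 h compound, 100 nM thapsigargin for 4 h, then extracellular luciferase luminescence.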

CCCCCOc1c(OC)ccc2cc(C(=O)NCc3ccc4c(c3)OCO4)c(=O)[nH]c12
inactive: Potency [1]

N[C@@H](Cn1cc(I)c(=O)[nH]c1=O)C(=O)O
inactive: Potency [2] > 46 µM | Potency [3] > 46 µM | outcome [4] | Potency [5] | Potency [6] | outcome [7] | outcome [8] | outcome [9] | outcome [10] | outcome [11] | outcome [12] | outcome [13] | activity change, negative = inhibition ([14]; at 57.5 µM (top of the series)) 1.49% and 0.139% | Potency [15] | Potency [16] | Potency [17] | Potency [18] | Potency [19] | Potency [20] | Potency [21] | Potency [22] | Potency [23] | outcome [24] | outcome [25] | Potency [26] | Potency [27] | Potency [28] | Potency [29] | Potency [30] | outcome [31] | outcome [32] | activation [33] 0.375% | outcome [34] | Potency [35] | Potency [36] | Potency [37] | Potency [1] | Potency [38]
4.16% and -23.5%: max response ([14]; measured here: lipid channel max response)
1.2% and -23.8%: max response ([14]; measured here: cell count channel max response)
